An excerpt weighted towards active compounds, which were near 7.6% of everything screened.
Giardia killer: kills Giardia lamblia. Giardia lamblia trophozoite viability. activity change, % at 7.66 µM, hits read low. 0.15% of 340,000 active; in the data active = activity change below about -80%; inconclusive = between about -30% and that limit;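 also: parasites exposed to compound for two days anaerobically before the ATP read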
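Killing of trophozoites was scored by loss of ATP luminescence after a 48 hrs anaerobic exposure to compounds at 37 deg C, using 100 cells per well.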
RORgamma inh: blocks mouse ROR gamma transcriptional activity | P51450 | Drosophila S2 Gal4-RORgamma UAS-luciferase reporter, 20 h | Potency, µM (doses to about 53.6 µM), actives largely listed as inhibitors | 5.4% of 310,000 active | AID 2551; also: nearly all actives have a fitted effect of over 60% in size
Target sequence (P51450 whole entry, looked up, the tested form may be a part): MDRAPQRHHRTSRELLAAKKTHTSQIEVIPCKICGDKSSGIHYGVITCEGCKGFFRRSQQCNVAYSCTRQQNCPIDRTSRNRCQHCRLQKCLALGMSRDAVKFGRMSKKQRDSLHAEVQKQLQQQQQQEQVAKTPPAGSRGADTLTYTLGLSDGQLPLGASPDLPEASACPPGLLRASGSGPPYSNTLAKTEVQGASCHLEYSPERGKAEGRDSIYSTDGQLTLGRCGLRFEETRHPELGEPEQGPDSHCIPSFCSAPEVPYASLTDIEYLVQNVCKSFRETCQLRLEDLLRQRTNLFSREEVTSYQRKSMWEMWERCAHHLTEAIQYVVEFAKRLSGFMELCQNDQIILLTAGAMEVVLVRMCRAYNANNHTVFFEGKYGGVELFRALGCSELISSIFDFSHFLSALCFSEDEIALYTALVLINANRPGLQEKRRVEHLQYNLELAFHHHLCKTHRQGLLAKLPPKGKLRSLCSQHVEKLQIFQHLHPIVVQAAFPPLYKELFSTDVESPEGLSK
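Schneider cells (Drosophila), stable Gal4 DBD–ROR gamma + UAS-luc; 1 hr cmpd preincubation; Cu2+ induction 700 uM final; 20 hr ambient; luminescence.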
Gal4-VP16 FLuc: inhibits Gal4-VP16 luciferase reporter, ROR gamma counter-screen. Drosophila S2 Gal4-VP16 UAS-luciferase, luminescence, 20 h. Potency, µM (titrated, usually from 53.6 µM), hits mostly inhibitors. 3.5% of 310,000 active;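 also: Gal4-VP16 expression switched on by copper sulfate through the metallothionein promoter; nearly all actives have a fitted effect of over 50% in size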
ELG1 DNA repair: inhibitors of ELG1-dependent DNA repair in HEK293T cells; HEK293T ELG1-luciferase reporter, luminescence, 16 h; DNA damage induced by 5-fluorouridine; Potency, µM (titrated, usually from 46.1 µM), actives largely listed as inhibitors; 2.3% of 330,000 active; also: nearly all actives have a fitted effect of over 55% in size
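Reporter activity after DNA damage by 5-fluorouridine is monitored. Compound-treated cells incubate 16 hr at 37 °C, then ONE-Glo is added for 30 min before luminescence reading.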
p53 reactivator: re-activators of mutant p53; H1299 p53-A138V BP100-luciferase reporter, luminescence, 24 h; Potency, µM (series often up to 92.2 µM), actives largely listed as activators; 0.063% of 320,000 active; AID 504706; also: nearly all actives have a fitted effect of over 45% in size
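H1299 (p53-null), stable ts p53-A138V + BP100-Luc; 1000 cells/well, Opti-MEM/10% FBS; cpd 4 pt, 1:5; 24 h, 37 deg C, 5% CO2; detection reagent 10 min RT; luminescence.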
BRCA1 expr up: increases BRCA1 expression. Potency, µM (doses to about 46.1 µM), actives largely listed as activators. AID 624202. MCF7-BRCA1-FFLuc reporter, luminescence, 48 h; response scale: scaled: vehicle 0%, 10 µM genistein 100%. 1.1% of 380,000 active; also: nearly all actives have a fitted effect of over 80% in size
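Luminescence from a BRCA1-driven firefly luciferase in MCF7 cells was read after 48 h compound exposure at 37 C. Data normalized against DMSO and a 10microM genistein activation control, then curve-fitted across the titration.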
Of the large screens only hits and unclear results are named; the others gave an inactive call. Unless noted, calls follow the shape of the dose curve; as a rule, active = well fitted curve in the direction sought with a large enough effect; inconclusive = small, poorly fitted or top-dose-only effect, or another doubt; inactive = no such curve, though single readings can be large; an effect the other way counts as inactive or inconclusive.

O=C1NCCN1Cc1ccccc1F	none
Cc1cccn2c(=O)c3cc(C(=O)NCCC4=CCCCC4)n(C)c3nc12	none
CCOc1ccc(-n2c(C)cc(/C=N/NC(=O)C(N)=O)c2C)cc1	none
O=C(N/N=C/c1ccccc1)NC1CCCCC1	ELG1 DNA repair inconclusive, p53 reactivator inconclusive, BRCA1 expr up inconclusive
CCOC(=O)C1=C(C)N(C)C(=S)NC1c1ccc(Cl)cc1Cl (configuration not stated)	RORgamma inh 7.1µM, Gal4-VP16 FLuc 7.9µM
Cc1occc1C(=O)N/N=C/C=C/c1ccccc1[N+](=O)[O-]	RORgamma inh 11.2µM, Gal4-VP16 FLuc inconclusive
CCOC(=O)c1ccc(NC(=S)Nc2ccc(Cl)cn2)cc1	RORgamma inh 2.2µM, Gal4-VP16 FLuc 8.9µM
Cc1ccccc1N(Cc1cc(=O)[nH]c2ccccc12)C(=O)CCl	RORgamma inh inconclusive, ELG1 DNA repair 10µM (no result: Giardia killer, BRCA1 expr up)
Cc1ccccc1C(=O)Nc1nnc(S(=O)(=O)N(C)Cc2ccco2)s1	RORgamma inh inconclusive, p53 reactivator inconclusive
Cc1nn(CCC#N)c(C)c1Oc1ccccc1O	none
Clc1ccc(-c2csc(=Nc3cccnc3)n2CCCn2ccnc2)cc1Cl	RORgamma inh inconclusive, ELG1 DNA repair 8.2µM
O=C(Nc1ccc(N2CCOCC2)c(Cl)c1)c1c(F)c(F)c(F)c(F)c1F	Gal4-VP16 FLuc inconclusive
C[C@@H](C(=O)Nc1ccc2ccccc2c1)[C@@H]1C[C@@]1(C)[C@@H](NS(=O)(=O)c1ccc2ccccc2c1)c1ccccc1	RORgamma inh inconclusive (no result: Giardia killer, ELG1 DNA repair, p53 reactivator, BRCA1 expr up)
COc1ccc(S(=O)(=O)c2nnn(-c3ccc(C)c(Cl)c3)c2C)cc1	none (no result: Giardia killer, RORgamma inh, Gal4-VP16 FLuc, ELG1 DNA repair, p53 reactivator)
CC(Oc1ccc(Br)cc1)C(=O)Nn1c(=S)[nH]c2ncccc2c1=O (configuration not stated)	p53 reactivator inconclusive (no result: Giardia killer, BRCA1 expr up)
CCCn1c(SCC(=O)NC2CCCCC2)nnc1-c1ccncc1	none
Cc1ccc(/C=C/C(=O)Nc2ccc(Oc3ccccc3)cc2)o1	Gal4-VP16 FLuc inconclusive, ELG1 DNA repair inconclusive, p53 reactivator inconclusive
Cc1cccc(NC(=S)NC(=O)c2cc(-c3ccccc3)nc3ccccc23)c1	RORgamma inh 2µM, Gal4-VP16 FLuc 5.6µM
O=C(CSc1ncnc2c1oc1ccccc12)NCc1ccco1	RORgamma inh inconclusive, Gal4-VP16 FLuc 20µM
CCC(=O)NC(=S)Nc1cccc(C(C)=O)c1	RORgamma inh 11.2µM
C=CCNC(=S)N/N=C(\C)c1cccc(OC)c1	RORgamma inh 0.794µM, Gal4-VP16 FLuc 0.891µM
COc1ccccc1N/C=C/c1onc(C)c1[N+](=O)[O-]	RORgamma inh 11.2µM, Gal4-VP16 FLuc inconclusive, ELG1 DNA repair inconclusive, BRCA1 expr up inconclusive (no result: p53 reactivator)
Cc1cc(C(=O)N/N=C/c2cccnc2)n[nH]1	none
COCCn1c(=O)cnc2cnc(Oc3cccc(Cl)c3)nc21	none (no result: Giardia killer, ELG1 DNA repair, p53 reactivator, BRCA1 expr up)
CC(C)(C)OC(=O)C[C@H]1C/C=C\C[C@@H](CC(=O)N(CCO)Cc2ccccc2)C(=O)NC[C@H](c2ccccc2)OC1=O	ELG1 DNA repair 18.3µM (no result: RORgamma inh, Gal4-VP16 FLuc)
CCCn1c(N)c(C(=O)NS(=O)(=O)c2ccc(C)cc2)c(=O)n(C)c1=O	RORgamma inh inconclusive, Gal4-VP16 FLuc inconclusive, ELG1 DNA repair 10µM
COc1ccc2cc3cc(C(=O)NCCN4CCN(c5ccccc5F)CC4)oc3nc2c1	RORgamma inh inconclusive, ELG1 DNA repair inconclusive

Bioassay records (PubChem)
